Reference: PubChem BioAssay (NCI)
Compounds without any hit were thinned out: in the full panel of roughly 83,000, 20% have a hit.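 Treatment: one concentration, 48 hours, 96-well format. Scoring: percent growth, with anything below 10 considered active.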 Unmarked numbers belong to inactive results. Activity calls are given as the source filed them.

The compounds below were run on HT29 colon (assay: NCI-60 one-dose screen, 48 h (100 = growth as untreated, 0 = no growth, -100 = all killed)). Conditions: 10 µM unless noted.
Description: Growth inhibition of the HT29 human tumor cell line is measured as a screen for anti-cancer activity. Cells are grown in 96 well plates and exposed to the test compound for 48 hours. Compounds are tested at a single concentration, which is 10^-5 M for most compounds. The reported endpoint is percent growth (GI% or GIPRCNT), where numbers from 0 - 100% represent growth inhibition, and numbers from -100% - 0 represent cell death. For example, a value of 40 represents 60% growth inhibition. A value of 0 means no net growth occurred over the course of the experiment. A value of -40 indicates 40% of cells at the beginning of the experiment died by the end of the experiment. A value of -100 means all cells are dead at the end of the experiment.
NCI-60 Human Tumor Cell Lines Screen was performed using the standard one-dose NCI protocol, which is described in more detail at https://dtp.cancer.gov/discovery_development/nci-60/default.htm.
Compounds with GIPRCNT values below 10 were considered active. Activity score was based on GIPRCNT using the following formula: […]
Score is 0 for GIPRCNT values of 100 or above, 50 for GIPRCNT values of 0, and 100 for GIPRCNT values of -100.

Compound	growth
CCC(C)N(CCNc1cc(OC)cc2cccnc12)CC(C)C (stereo not given)	73.7%
CC(C)c1ccc(C(=O)Nc2nc3ccc(O)c(CN(C)C)c3s2)cc1	23.8%
O=[N+]([O-])c1cccc(-c2nc3cc4nc5ccccc5[nH]c4cc3n2)c1	100%
O=C1C(Cl)=C(Nc2ccc(S(=O)(=O)N3CCOCC3)cc2)C(=O)c2ccccc21	49.2%
O=C(/C=C/c1cccs1)Nc1ncc(Cc2ccccc2F)s1	8.61% (active)
O=C(c1ccccc1)c1ccc(C2CCCCC2)cc1	91.5%
COC(=O)c1nc(-c2ccccc2)oc1S(=O)(=O)Cc1ccccc1	49.4%
CCCC/C=C/[C@@H]1C[C@H]1CCO	97.2%
O=C(N(c1ccccc1)c1ccccc1)n1cc(I)c2nc(Cl)nc(Cl)c21	29.7%
CC(C)c1ccc(C(=O)Nc2sc3c(c2C(N)=O)CCC(=O)C3)cc1	5.66% (active)
C1CCC([PH+](C2CCCCC2)C2CCCCC2[PH+](C2CCCCC2)C2CCCCC2)CC1.[Au].[CH-]1CCCCC1C1CCCC[N-]1 (stereo not given)	2.8% (active)
N#Cc1c(-c2ccc(Cl)cc2)nc(NN2C(=O)c3ccccc3C2=O)nc1N1CCOCC1	108%
CN(C)c1ccc(C(=O)OCCCCCCl)cc1	99.1%
COc1ccc(/C=N/C2=C(C#N)C(c3ccccc3)c3ccc4ccccc4c3O2)cc1 (stereo not given)	6.29% (active)
O=S(=O)(NCCNc1nccc(-c2c(-c3ccc(F)c(O)c3)nc3occn23)n1)c1ccc(Cl)cc1	92.3%
O=C(OC(CO)C(=O)NC12CC3CC(CC(C3)C1)C2)c1ccc(Cl)cc1 (stereo not given)	100%
N#Cc1ccc(O)c(C2=NCC(c3ccccc3)O2)c1 (stereo not given)	46.2%
CCCn1cc2c(=O)nc3sc(Cc4ccccc4)c(C)n3c2n1	98%
Cc1cc(N2CCCCC2)cc(C)c1-c1csc(NC(=O)c2ccncc2)n1	69%
Cc1ccc(NC(=O)c2sc3nc(C)c(Br)c(C)c3c2N)cc1	87.4%

Compound	growth
OCCn1cc(-c2nc(-c3c[nH]c4ncccc34)cs2)c2cc(F)ccc21	46.8%
CC/C=C\C[C@H](O)C/C=C1/C(=O)C=C[C@@H]1C/C=C\CCCC(=O)N(C)C	-71.5% (active)
CCCCCCCC[C@@H]1N[C@@H](C(=O)OC)Cc2c1[nH]c1ccccc21	111%
O=C1/C(=C/c2ccccc2Br)COc2ccc(O)cc21	48.8%
O=C(/C=C/c1cccc(Cl)c1)c1ccc(Nc2nc(Nc3ccc(F)cc3)nc(Nc3ccc(Cl)cc3)n2)cc1	108%
CCN1C(=S)N(c2ccccc2)C2C1NN=c1s/c(=C3\C(=O)N(C(C)C)c4ccccc43)c(=O)n12 (stereo not given)	69.6%
CC(C)COc1nc2c(c(=O)n(C)c(=O)n2C)n1C	99.8%
O=C1Nc2ccccc2/C1=C/c1nc2ccccc2c(=O)[nH]1	105%
O=C(Nc1ccccc1O)c1ccc(CNC(=O)c2sccc2Nc2ccnc(C(F)(F)F)c2)cc1	53%
Cc1ccc(-c2nc([P+](c3ccccc3)(c3ccccc3)c3ccccc3)c(S(=O)(=O)c3ccc(C)cc3)o2)cc1	0% (active)
C=CC(=O)N1CCN(c2cccc(Oc3nccc(Nc4nnc(-c5ccc(Br)cc5)s4)n3)c2)CC1	53.1%
C=C(CBr)[C@@H]1CC[C@]2(C(=O)O)CC[C@]3(C)[C@H](CC[C@@H]4[C@@]5(C)CCC(=O)C(C)(C)[C@@H]5CC[C@]43C)[C@@H]12	97.5%
CSc1nnc(-c2cc3c([nH]c4ccccc43)c(-c3cccc(O)c3)n2)n1-c1ccccc1	41.3%
CNC(=O)c1[nH]cc(-c2ccc(OC)cc2)c1-c1cc(OC)c2c(c1OC)OCO2	108%
Nc1nc(-c2ccc(Cl)cc2)nc2c1sc(=S)n2-c1ccccc1	47.9%
COC(=O)c1cc(N=C2NC(=O)/C(=C/C=C/c3ccccc3)S2)ccc1O	10.7%
COc1ccc2c(c1)c(-c1nc(-c3c[nH]c4ccncc34)cs1)cn2C	-72.1% (active)
CCOC(=O)C1=C(C)NC(=O)NC1c1c(Cl)n(CCCl)c2ccccc12 (stereo not given)	107%
COc1c(B(O)O)cccc1-c1nc2c(F)cc3[nH]ncc3c2c2c1CCCC2	6.27% (active)
N=C(N)c1ccc(-c2ccc(-c3ccc(Cl)cc3Cl)s2)cc1	3.85% (active)
